Rows were chosen to be rich in hits. Some 3.9% of all compounds tested hit in one or more screens of this group.
GPR32 ag = qHTS for Agonists of Human Resolvin D1 Receptor DRV1. actives 2.5% (n = 48,000). activation, % at 76.9 µM. CHO-K1 GPR32 beta-arrestin PathHunter luminescence, 90 min; zero percent set by DMSO-only wells;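 active = activation of at least 60% and not above a set upper limit, about 1 call in 100 departs from these limits; inconclusive = activation of 40% to 60%, or above that upper limit; inactive = activation under 40%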; also: 0% is about no effect
Target sequence (O75388 whole entry, looked up): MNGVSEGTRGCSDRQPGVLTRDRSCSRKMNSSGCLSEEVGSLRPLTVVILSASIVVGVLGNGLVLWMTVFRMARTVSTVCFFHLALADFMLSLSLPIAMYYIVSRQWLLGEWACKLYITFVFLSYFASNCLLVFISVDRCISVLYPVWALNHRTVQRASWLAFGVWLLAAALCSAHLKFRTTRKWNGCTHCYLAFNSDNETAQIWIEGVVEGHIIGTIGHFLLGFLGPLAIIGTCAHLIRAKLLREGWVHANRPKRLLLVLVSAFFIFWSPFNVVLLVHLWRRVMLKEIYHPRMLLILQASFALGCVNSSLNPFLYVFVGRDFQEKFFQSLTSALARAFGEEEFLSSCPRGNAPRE
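CHO-K1 cells stably expressing ProLink-tagged GPR32 and Enzyme Activator-tagged beta-arrestin were seeded at 2,500 cells/well overnight, exposed to compounds for 90 min at 37 °C, then read by beta-Gal complementation chemiluminescence after 1 h detection reagent.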
p53null 39C kill = qHTS Screen for Compounds that Selectively Target Cancer Cells with p53 Mutations: Cytotoxicity of p53 Null Cells at the Nonpermissive Temperature. H1299 p53-null (neo) cells, 39C, ATPlite viability, 24 h. Potency, µM (top dose mostly 46.1 µM), inactives show at the top dose activity, negative = cell killing, hits mostly cytotoxic. actives 0.97% (n = 55,000). AID 904, 2007;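 also: potency is read from the fitted curve at half-maximal effect; 0% = DMSO only and -100% = full killing by 100 µM tamoxifen; nearly all actives have a fitted effect of over 50% in size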
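Concentration-response (up to 46 uM) was run for 24 h at the nonpermissive 39C on H1299-p53A138V or H1299-neo cells. ATP content was measured with ATPlite luminescence. AC50 values were Hill-modeled after normalizing between DMSO and 100 uM tamoxifen killing.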
p53null 32C kill = qHTS Screen for Compounds that Selectively Target Cancer Cells with p53 Mutations: Cytotoxicity of p53 Null Cells at the Permissive Temperature; H1299-neo p53 null cells, ATP luminescence, 24 h, 32C; Potency, µM (titrated, usually from 46.1 µM), for inactives: top-dose activity change, negative = cytotoxicity, most hits filed as cytotoxic; actives 0.62% (n = 55,000); AID 903, 2007;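 also: potency is read from the fitted curve at half-maximal effect; 0% = DMSO only and -100% = full killing by 100 µM tamoxifen; nearly all actives have a fitted effect of over 55% in size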
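Overnight 37C seeding (600 cells/well) of H1299-neo preceded a 24 hr, 32C exposure to compounds up to 46 uM. ATP levels, read by luminescence after 20 min at RT, indicated surviving cells.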
HTT-AS act = Primary qHTS for Identification of Small Molecule Activators of Huntingtin-Antisense Promoter Activity | actives 0.24% (n = 48,000) | HEK293 HTT-AS promoter firefly luciferase reporter, 24 h; response scale: percent change from vehicle, -100% = no light | AID 1508624, 2021 | Potency, µM (doses to about 57.5 µM), without a hit: at the top dose activity change, positive = activation, actives largely listed as activators; also: potency is read from the fitted curve at half-maximal effect; nearly all actives have a fitted effect of over 55% in size
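HEK293 cells carrying firefly luciferase reporters were seeded at 2,500 per well in Opti-MEM and cultured for 24 h. They were then treated with compounds at up to 57.5 uM final for 24 h at 37 degrees C before Dual-Glo luminescence readout.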
HTT promoter inh = Primary qHTS for Identification of Small Molecule Inhibitors of Huntingtin Promoter Activity; AID 1508623, 2021; HEK293 HTT promoter firefly luciferase reporter, 24 h; Potency, µM (top dose mostly 57.5 µM), without a hit: at the highest dose activity change, negative = inhibition, usual class: inhibitors; actives 0.93% (n = 48,000); also: potency is read from the fitted curve at half-maximal effect; nearly all actives have a fitted effect of over 50% in size
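HEK293 Fluc reporter, 2,500 cells/well, 24 h pre-culture; cpds up to 57.5 uM final, 24 h 37 degrees C; Dual-Glo, 10 min RT; normalized vehicle = 0%, zero RLU = -100%.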
* hit, by the source's call; ? = inconclusive; . = no result shown; ! = not active in a repeat; [ ] = remark or other dose. Unless noted, calls follow the shape of the dose curve; as a rule, active = well fitted curve in the direction sought with a large enough effect; inconclusive = small, poorly fitted or top-dose-only effect, or another doubt; inactive = no such curve, though single readings can be large; an effect the other way counts as inactive or inconclusive.

SMILES	GPR32 ag	p53null 39C kill	p53null 32C kill	HTT-AS act	HTT promoter inh
O=C(NCCc1ccc(Cl)cc1)c1ccc2c(c1)nc1n2CCOC1	3	-29%	5%	18%	11%
O=C(Nc1nc2c(F)cc(F)cc2s1)c1ccc(S(=O)(=O)N2CCc3ccccc32)cc1	-6	28%	22%	-56%	22µM*
Cc1c[nH]c(C=C2C(=O)Nc3ccccc32)c1CCC(=O)O	.	.	.	6%	4%
O=C(C1CCCCC1)N1CC(=O)N2CCCc3ccccc3C2C1 (configuration not stated)	-10	.	.	-12%	-16%
Nc1nccc(Oc2ccc(NC(=O)c3c[nH]cc(-c4ccc(F)cc4)c3=O)cc2F)c1Cl	.	.	.	-41%	?
Cc1ccc(S(=O)(=O)N2CCCc3cc(NS(=O)(=O)c4ccc(F)c(C)c4)ccc32)cc1	-11	-7%	45%	-45%	25µM*
O=C1CSC(=O)N1C(CCc1ccncc1)COc1ccc(-c2cccc([N+](=O)[O-])c2)cc1 (configuration not stated)	.	.	.	-65%	?
Cc1ccc(C(=O)Nc2nc3ccc(S(C)(=O)=O)cc3s2)o1	.	10µM*	13µM*	.	.
CC(=O)Nc1cccc(NC(=O)Cc2csc(COc3cccc(C)c3)n2)c1	69*	2%	-15%	-17%	?
CN(C(=O)c1ccc(F)cc1C(F)(F)F)C1CCN(c2nnc(-c3ccnn3C)c3ccccc23)CC1	.	.	.	-37%	?
COc1ccc(NC(=O)c2c(C)oc3ccc(O)c(CN4CCC(C)CC4)c23)cc1Cl	83*	?	9%	.	.
CC[C@@H]1C(=O)N(C)c2cnc(Nc3ccc(C(=O)NC4CCC(N5CCN(CC6CC6)CC5)CC4)cc3OC)nc2N1C(C)C (some centres not stated)	.	.	.	?	-3%
COc1ccc(-c2nc(Cn3c(SCc4cccc(Cl)c4)nc4ccncc43)c(C)o2)cc1	7	?	-14%	-37%	-28%
O=C(CC1C(=O)OCCN1Cc1ccccc1)Nc1cccc(C(F)(F)F)c1 (configuration not stated)	112*	.	.	-31%	?
C[C@@H]1CCO[C@H]2Cn3cc(C(=O)NCc4ccc(F)cc4F)c(=O)c(O)c3C(=O)N12	.	.	.	21%	9%
CCc1nonc1NC(=O)c1oc2ccc(C)cc2c1C	3	-20%	-9%	?	60%
Nc1c(C(=O)Nc2cccc(Cl)c2)sc2nc3c(cc12)CN(Cc1ccccc1)CC3	61*	?	-5%	1%	-23%
O=C(O)C(O)Cc1ccc(O)c(O)c1 (configuration not stated)	.	.	.	-7%	7%
NS(=O)(=O)OC[C@@H]1C[C@@H](n2ccc3c(N[C@H]4CCc5ccccc54)ncnc32)C[C@H]1O	.	.	.	-31%	-2%
CCCN(CCC)CCCNC(=O)c1cc2c(-c3ccc(Cl)cc3)nn(C)c2s1	-2	16µM*	3%	-13%	0%
COc1ccc(C(=O)NCC(c2cccnc2)N2CCN(c3ccc(F)cc3)CC2)cc1OC (configuration not stated)	.	-1%	-11%	.	.
CC1=C(C(N)=O)C(c2cccc(O)c2)n2ncnc2N1 (configuration not stated)	61*	-12%	5%	-3%	-5%
Cc1nc2cc(-c3ccc(Cl)cc3)nn2c(C)c1CCC(=O)N1CCN(c2ccccc2)CC1	0	1%	0%	-75%	1µM*
Fc1ccc(-n2ncc3c(NCCCn4ccnc4)ncnc32)cc1	?	15%	-17%	2.8µM*	17%
CC(C)(C)n1ncc2c(=O)n(CC(=O)NCc3ccco3)cnc21	.	-28%	1%	.	.
